# Experimental data: PubChem BioAssay AID504333 (National Center for Advancing Translational Sciences (NCATS), 2011)
# The whole screen tested about 360,000 compounds, of which about 16,000 (4.4%) were called active. Not shown: some 9% with an inconclusive outcome. The full list was thinned out, with actives kept by preference. A number with no mark means an inactive call. Calls follow the shape of the dose curve; as a rule, active = well fitted inhibition curve with a large enough effect; inconclusive = small, poorly fitted or top-dose-only effect; inactive = no such curve, though single readings can be large or run the other way.
# Biological target: Bromodomain adjacent to zinc finger domain protein 2B (Homo sapiens) (UniProt Q9UIF8)
# Test: qHTS Assay for Inhibitors of BAZ2B; also: nearly all actives have a fitted effect of over 60% in size
# Conditions: AlphaScreen BAZ2B-H3K14Ac peptide displacement; series mostly up to 114 µM; activity change, negative = inhibition: at the top concentration
# Summary of the method: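 AlphaScreen displacement: compounds (up to 110uM) incubated 30 min at room temperature with a preformed 50 nM BAZ2B/50 nM biotinylated H3K14Ac peptide complex in PBS pH 7.4 with Tween-20. Donor and acceptor beads at 10 ug/mL final added, 20 min light-protected before reading.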
# % is scaled to controls: 0 for no effect and ±100 for the full control effect; potency is read from the fitted curve at half-maximal effect.
# Bromodomain adjacent to zinc finger domain protein 2B (Homo sapiens), sequence (Q9UIF8 whole entry, looked up, the tested form may be a part): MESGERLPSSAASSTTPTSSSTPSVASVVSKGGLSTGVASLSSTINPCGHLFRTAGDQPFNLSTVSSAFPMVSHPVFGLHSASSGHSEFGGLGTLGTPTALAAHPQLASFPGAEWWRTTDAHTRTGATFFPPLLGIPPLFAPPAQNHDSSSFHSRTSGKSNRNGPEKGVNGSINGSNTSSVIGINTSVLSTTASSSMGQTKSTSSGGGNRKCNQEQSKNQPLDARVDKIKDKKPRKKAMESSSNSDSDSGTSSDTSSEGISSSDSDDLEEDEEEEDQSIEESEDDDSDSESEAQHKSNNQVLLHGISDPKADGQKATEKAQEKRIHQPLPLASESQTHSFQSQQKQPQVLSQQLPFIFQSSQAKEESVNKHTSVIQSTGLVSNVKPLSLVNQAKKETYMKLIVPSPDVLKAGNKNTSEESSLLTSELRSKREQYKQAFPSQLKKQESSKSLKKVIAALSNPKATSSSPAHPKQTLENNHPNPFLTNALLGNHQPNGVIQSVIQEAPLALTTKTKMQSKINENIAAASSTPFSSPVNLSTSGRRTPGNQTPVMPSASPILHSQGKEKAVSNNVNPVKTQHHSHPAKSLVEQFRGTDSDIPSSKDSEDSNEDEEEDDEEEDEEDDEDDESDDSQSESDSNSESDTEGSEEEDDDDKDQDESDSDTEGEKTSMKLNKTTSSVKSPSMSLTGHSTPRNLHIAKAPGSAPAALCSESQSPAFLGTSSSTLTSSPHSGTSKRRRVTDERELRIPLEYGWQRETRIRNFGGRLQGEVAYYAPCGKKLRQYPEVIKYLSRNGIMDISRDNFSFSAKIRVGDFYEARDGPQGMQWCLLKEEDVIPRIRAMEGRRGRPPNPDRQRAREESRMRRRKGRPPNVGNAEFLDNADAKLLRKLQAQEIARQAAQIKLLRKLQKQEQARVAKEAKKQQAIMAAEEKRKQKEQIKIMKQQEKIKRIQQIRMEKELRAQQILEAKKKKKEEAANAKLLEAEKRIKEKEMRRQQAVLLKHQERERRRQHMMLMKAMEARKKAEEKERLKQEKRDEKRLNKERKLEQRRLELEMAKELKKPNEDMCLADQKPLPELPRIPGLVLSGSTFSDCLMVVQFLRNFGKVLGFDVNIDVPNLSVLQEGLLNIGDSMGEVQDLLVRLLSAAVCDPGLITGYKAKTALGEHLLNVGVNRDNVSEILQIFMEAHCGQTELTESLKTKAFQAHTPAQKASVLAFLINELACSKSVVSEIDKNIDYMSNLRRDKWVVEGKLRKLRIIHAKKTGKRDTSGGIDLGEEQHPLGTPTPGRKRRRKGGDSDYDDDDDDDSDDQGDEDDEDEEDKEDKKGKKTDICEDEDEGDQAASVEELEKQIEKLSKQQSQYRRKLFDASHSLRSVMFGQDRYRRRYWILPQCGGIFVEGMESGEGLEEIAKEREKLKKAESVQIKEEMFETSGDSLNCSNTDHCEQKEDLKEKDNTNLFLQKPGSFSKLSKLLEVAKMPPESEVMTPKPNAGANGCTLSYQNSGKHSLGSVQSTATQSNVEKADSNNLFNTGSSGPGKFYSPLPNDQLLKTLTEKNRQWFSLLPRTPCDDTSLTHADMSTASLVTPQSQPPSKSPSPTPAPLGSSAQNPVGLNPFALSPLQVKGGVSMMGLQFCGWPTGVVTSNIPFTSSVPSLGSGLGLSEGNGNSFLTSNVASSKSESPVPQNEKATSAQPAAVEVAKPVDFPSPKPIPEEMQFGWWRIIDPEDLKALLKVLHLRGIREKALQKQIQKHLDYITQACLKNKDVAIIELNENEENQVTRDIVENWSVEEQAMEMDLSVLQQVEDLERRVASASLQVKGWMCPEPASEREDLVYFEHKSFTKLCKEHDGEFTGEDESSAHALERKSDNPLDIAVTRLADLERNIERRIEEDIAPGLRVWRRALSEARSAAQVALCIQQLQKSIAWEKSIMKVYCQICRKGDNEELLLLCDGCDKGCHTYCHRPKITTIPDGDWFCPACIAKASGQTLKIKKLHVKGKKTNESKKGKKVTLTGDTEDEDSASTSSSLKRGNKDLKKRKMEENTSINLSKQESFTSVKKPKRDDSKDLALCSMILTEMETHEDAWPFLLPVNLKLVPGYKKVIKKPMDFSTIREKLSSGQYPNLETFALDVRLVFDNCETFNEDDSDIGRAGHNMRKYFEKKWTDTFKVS
Structure (SMILES),"activity change, negative = inhibition",Potency
CCOc1ccc(Nc2ncnc3scc(-c4ccc(OC)cc4)c23)cc1,-2.31%,–
Cc1cccc(N2CCN(C(=O)c3ccc4c(c3)CCN4S(=O)(=O)c3ccccc3)CC2)c1C,-22%,–
O=C(c1ccc2ccccc2n1)N1CCN(c2ccccc2Cl)CC1,–,50.1 µM (active)
Cc1ccccc1-n1c(=O)c2ccccc2n(Cc2ccc(F)cc2)c1=O,0.401%,–
CCOC(=O)c1c(C)[nH]c(C)c1S(=O)(=O)N(C)CC(=O)N1CCN(c2ccccc2)CC1,-19.6%,–
O=C1/C(=C/c2cccs2)SC(=S)N1C1CCS(=O)(=O)C1 (stereo not given),–,22.4 µM (active)
CCN(CC)c1ccc(/C=N/Nc2nc(C)cc(C)n2)c(O)c1,–,25.1 µM (active)
Cc1cc(C)c(OCC(=O)N/N=C/c2ccco2)c(C)c1,3.11%,–
COc1ccc(Cn2c(=S)[nH]c3cc(C(=O)NCCCN4CCOCC4)ccc3c2=O)cc1,-4.26%,–
Cc1c(C)n(Cc2ccc(Cl)cc2)c2ccc(C(=O)NCCc3ccc(S(N)(=O)=O)cc3)cc12,-19%,–
O=C(Cc1ccc(S(=O)(=O)N2CCOCC2)s1)NCCC(c1ccccc1)c1ccccc1,-36.3%,–
Cc1cc(Cl)ccc1NC(=O)Cc1ccc(NC(=O)N2CCCCc3ccccc32)cc1,-8.91%,–
COc1ccc2c(Sc3ccc(C)cc3)c(C(=O)NC(C)c3ccccc3)[nH]c2c1 (stereo not given),-17.5%,–
CC(C)NC(=O)C(=O)N/N=C/c1ccco1,6.63%,–
Cc1cc2nc(-c3ccc(NC(=O)c4cc5ccccc5o4)cc3)oc2cc1C,-4.03%,–
CC1CCCC(C)N1C(=O)CN1CCN(c2nc(-c3ccc(F)cc3)cs2)CC1 (stereo not given),–,70.8 µM (active)
CN=c1scc(-c2cc(OC)ccc2OC)n1/N=C/c1c(C)[nH]c2ccccc12,–,35.5 µM (active)
CCCc1cc(=O)n2[nH]c(NCc3ccc(CC)cc3)nc2n1,-3.81%,–
CCc1cccc(NC(=O)Cn2nc(CC)n3c(cc4cc(C)ccc43)c2=O)c1,6.38%,–
Cc1nn(Cc2ccccc2)c(C)c1C(=O)NCCN1C(=O)S/C(=C\c2ccc(F)cc2)C1=O,16.3%,–
COc1ccc(CNC(=O)c2ccc3c(O)c(S(=O)(=O)c4ccccc4)c(=O)[nH]c3c2)cc1,-23.6%,–
CSc1c(SCc2ccccc2)cnn(Cc2ccccc2)c1=O,12.4%,–
CCC(Sc1nc2n[nH]c(C)c2c(=N)n1-c1ccccc1Cl)C(=O)N(CC)CC (stereo not given),4.48%,–
CC(=O)Nc1cc(C(=O)NCc2ccc(F)cc2Cl)ccc1Sc1ccc(Cl)cc1,-4.28%,–
Cc1ccc(C)c(Cn2c(C(=O)O)c(CNCc3cccs3)c3ccccc32)c1,-15.7%,–

Structure (SMILES),"activity change, negative = inhibition",Potency
CCOC(=O)c1scc(-c2ccccc2)c1S(=O)(=O)Nc1ccccc1F,7.14%,–
O=C1C(Cc2ccc(O)cc2)NC(=S)N1Cc1ccccc1 (stereo not given),-1.83%,–
O=C1c2ccccc2C(=O)c2c1cccc2N1CCN(Cc2ccccc2)CC1,–,5.01 µM (active)
Cc1cc(N2CCN(S(=O)(=O)c3ccc(C)c(C)c3)CC2)c2ccccc2n1,-35.4%,–
COc1ccc(CCNC(=O)c2ccc(CSCc3ccc(C)cc3)o2)cc1OC,-31.1%,–
COc1ccc(-c2nnc(SCC(=O)c3ccco3)n2-c2ccccc2)cc1,8.78%,–
Cc1cccc(NC(=O)c2cccc(S(=O)(=O)N3CCCC3)c2)n1,-4.94%,–
COc1cccc(/C=C2/SC(=S)N(CC(=O)NC3C=CS(=O)(=O)C3)C2=O)c1 (stereo not given),-22.7%,–
COc1ccc(C2C(C(C)=O)=C(O)C(=O)N2CCc2c[nH]c3ccccc23)cc1 (stereo not given),–,56.2 µM (active)
COc1ccc(/C=N/OCC(=O)N(Cc2ccccc2)c2ccccc2C(=O)O)cc1,-38%,–
COc1ccc(N2CCN(C(=O)/C(C#N)=C/c3ccccc3)CC2)cc1,–,50.1 µM (active)
CC(=O)c1cccc(Nc2ccc3cc(S(=O)(=O)N4CCC(C)CC4)ccc3n2)c1,9.61%,–
Cc1cccn2c(=O)c(C(=O)NC(C)c3ccccc3)cnc12 (stereo not given),-1.1%,–
CCOc1ccc(CNC(=O)CCc2c(C)nn(-c3ccc(N4CCCCC4)nn3)c2C)cc1,-15.5%,–
COCCNC(=S)N1CCC(NC(=O)C23CC4CC(CC(C4)C2)C3)CC1,-8.68%,–
CCc1cccc(-n2nnc(-c3nsc(NC(=O)c4ccc(C)cc4)n3)c2C)c1,1.17%,–
COc1ccccc1OCCCn1c(-c2ccc(Cl)cc2)nc2ccccc2c1=O,3.81%,–
Cc1ccc(NC(=O)c2nc[nH]c2C(=O)N[C@@H](CCCCNC(=O)OC(C)(C)C)C(=O)OC(C)(C)C)cc1,4.5%,–
COc1ccc(CNC(=O)CS(=O)Cc2nc(-c3cccc(C)c3)oc2C)cc1 (stereo not given),-24.3%,–
Cc1ccc(-n2ncc3c(N4CCC(C(N)=O)CC4)ncnc32)cc1,-0.637%,–
O=S(=O)(c1ccc(Cl)cc1)c1nnn2c1nc(NC1CCCC1)c1sccc12,-14%,–
CCN(C(=O)Cn1cc(S(=O)(=O)N2CCN(c3ccccc3F)CC2)c2ccccc2c1=O)c1ccc(C)c(C)c1,-12.9%,–
COc1ccc(N2CC(NS(=O)(=O)c3ccc4ccccc4c3)CC2=O)cc1 (stereo not given),-3.73%,–
CCC(=O)Nc1ccccc1-c1nc2ccccc2n(CC(=O)Nc2ccc(C)c(C)c2)c1=O,-15.9%,–
CCCCN1C(=O)c2[nH]nc(-c3ccccc3O)c2C1c1cccc(OCc2ccccc2)c1 (stereo not given),-26.7%,–

Structure (SMILES),"activity change, negative = inhibition",Potency
Cc1ccc(CN2COc3cc(C)c4c(oc(=O)c5ccccc54)c3C2)cc1,-9.36%,–
Cc1ccsc1/C=N/Nc1ccc(Cl)nn1,-32.3%,–
N#C/C(=C\C1=C(N2CCOCC2)C(=C\c2ccccc2)/CC1)C(=O)Nc1ccccc1F,–,2 µM (active)
COc1ccccc1N1CCN(S(=O)(=O)CCNC(=O)COc2ccc(F)cc2)CC1,-15.1%,–
O=C(Cc1ccc(F)cc1)N/N=C/c1ccc2c(c1)OCO2,3.35%,–
COc1ccc(Cl)cc1NC(=O)c1sc2nc3c(cc2c1N)CN(C)CC3,–,inactive
O=C(Nc1ccc(F)cc1)N1CCN(c2ccc(F)cc2)CC1,2.02%,–
CN(C)c1ccc(Nc2c3c4c(cccc4n(C)c2=O)C(=O)c2ccccc2-3)cc1,–,1.58 µM (active)
Cc1noc2ncnc(NCc3ccccc3Cl)c12,15% [at 57.1 µM],–
COc1ccc(/C=C(\C#N)c2c[nH]c3ccccc23)cc1,3.05%,–
COc1cc(C2c3c(oc4ccccc4c3=O)C(=O)N2c2nc(C)c(C)s2)ccc1O (stereo not given),1.61%,–
Cc1nc2nc(SCC(=O)N(Cc3ccccc3)C(C)C)nn2c(C)c1Cc1ccccc1Cl,-18.1%,–
COCCCn1c(Cc2csc(Nc3cccc(Cl)c3)n2)nnc1SCC(=O)OC1CCCCC1,–,39.8 µM (active)
COc1ccc2sc(-c3ccc(N(C)C)cc3)c(C#CCO)c2c1,–,89.1 µM (active)
Cc1ccc(Nc2nc(-c3sc(NC(=O)c4ccccc4)nc3C)cs2)cc1,–,50.1 µM (active)
CC(=O)c1ccc(N2CCN(C(=O)CCc3ccccc3)CC2)cc1,8.19% [at 0.457 µM],–
CCN1CCN(C(c2ccc(C)cc2)c2c(O)cc(C)n(Cc3ccco3)c2=O)CC1 (stereo not given),-18.2%,–
O=C(NCc1ccccn1)c1ccc2nc(-c3ccco3)c(-c3ccco3)nc2c1,–,11.2 µM (active)
CCc1ccccc1NC(=O)c1ccc2nc(CCc3ccccc3)oc2c1,-26%,–
COc1cc2c(cc1OC)C(c1ccccc1Br)NC(=O)C2 (stereo not given),-6.18%,–
O=C(COc1ccc(Cl)cc1)N(Cc1ccco1)Cc1ccco1,-14.8%,–
Cc1ccc(N2CCN(c3ccc(C)cc3)C2c2ccccn2)cc1,–,50.1 µM (active)
COC/C=C/C1=CC2=CC(=O)C(C)(OC(=O)CCC(=O)OC)C(=O)C2=CO1 (stereo not given),–,50.1 µM (active)
Cc1cc(-c2ccccc2)n2nc(-c3ccccc3)cc2n1,323%,–
O=S(=O)(c1ccc(C2CCCCC2)cc1)N1CCN(c2ccc(Cl)c(Cl)c2)CC1,-6.77%,–

Structure (SMILES),"activity change, negative = inhibition",Potency
CCOC(=O)c1cc(NC(=O)c2ccc(F)cc2)c(=O)n2c1oc1ccccc12,-12%,–
Cc1cc(Br)ccc1NC(=S)NC1CCCC1,-19.8%,–
CCOc1ccc(C2c3[nH]c4ccccc4c3CCN2Cc2cccn2-c2ncccn2)cc1 (stereo not given),–,28.2 µM (active)
N#C/C(=C\c1ccc(O)c(O)c1)C(=O)NCc1ccccc1,–,12.6 µM (active)
CN(c1ccccc1)c1ccc(/C=c2\s/c(=C(/C#N)C(=O)C(C)(C)C)n(Cc3ccco3)c2=O)cc1,-37.8%,–
CCc1cc2c(cc3c(=O)n(CC(=O)N4CCN(c5cc(Cl)ccc5C)CC4)ncn32)s1,5.16%,–
Cc1ccc(S(=O)(=O)c2nc(NCCCn3ccnc3)sc2Cl)cc1,-51.5%,–
Cn1c(C(=O)N2CCCC(C(=O)NCc3ccccc3)C2)cc2sccc21 (stereo not given),-26%,–
Cc1cccc(C)c1NC(=O)CNC(=O)c1ccc2c(c1)OCCO2,7.19%,–
CCCCNC(=O)c1ccc2c(c1)NC(=O)C(C(C)C)N2 (stereo not given),-2.58%,–
CCN(CC)S(=O)(=O)c1ccc2c(c1)N(CC(=O)NCC(C)c1ccccc1)C(=O)CO2 (stereo not given),-35.7%,–
Cc1ccc(-c2c[n+](CC(=O)Nc3ccccc3)c3n2CCC3)cc1,-4.1%,–
COc1cccc(C2/C(=C(/O)c3ccc(F)cc3)C(=O)C(=O)N2CCN(C)C)c1 (stereo not given),16.7%,–
N#Cc1ccc(OCc2nnc(-c3ccc([N+](=O)[O-])cc3)o2)cc1,-18.3%,–
Cc1ccccc1-c1nc2cc(NC(=O)c3cccc(OCCC(C)C)c3)ccc2o1,7.98%,–
CC(=O)NC(Cc1c[nH]c2ccccc12)C(=O)O (stereo not given),-15.6%,–
CCOc1ccc(/C=C2\SC(=S)N(NC(=O)c3ccncc3)C2=O)cc1OC,-34.1%,–
O=C(c1ccc(Br)cc1)N(Cc1cccs1)c1ccc(F)cc1,-3.77%,–
CCC1CCCCN1C(=O)Cn1c(=O)n(CCCCCC(=O)NCc2ccccc2)c(=O)c2sccc21 (stereo not given),4.84%,–
CCCNC(=S)N1CCC(NC(=O)c2ccc(OC)cc2)CC1,-25.5%,–
CCNS(=O)(=O)c1ccc(NC(=O)CSc2nc(-c3ccco3)cc(C(F)(F)F)n2)cc1,-15.5%,–
CCc1nnc(SCc2c(F)cccc2Cl)c2cc3sccc3n12,-6.2%,–
Cc1ccc(-c2ccnc3[nH]n(-c4ccccc4)c(=O)c23)cc1,-32.1%,–
CCCNC(=O)c1ccc2c(c1)ncn2-c1ccc(C)cc1C,-0.425%,–
Cc1ccc(C)c(Cn2c(=O)n(CCC(=O)NCc3ccc4c(c3)OCO4)c(=O)c3sccc32)c1,1.86%,–
